Inconclusive results are not listed. The source made the active and inactive calls. Calls follow the shape of the dose curve; as a rule, active = well fitted curve in the direction sought with a large enough effect; inconclusive = small, poorly fitted or top-dose-only effect, or another doubt; inactive = no such curve, though single readings can be large; an effect the other way counts as inactive or inconclusive.

Experiment [1] in a line: qHTS of pediatric cancer cell lines to identify multiple opportunities for drug repurposing: Confirmatory screen for NB-EBc1 cells (AID 1347115).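 Also: cells exposed to compound for 48 h before the viability read; nearly all actives have a fitted effect of over 45% in size.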 Also: potency is read from the fitted curve at half-maximal effect. Put shortly: (§1)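 Cells (500-1,000/well) rested 5 h, then received compounds for 48 h; metabolically active cells were measured by CellTiter-Glo luminescence. Final concentrations spanned up to 46 µM (MIPE, 11-point) or 0.59 nM-46 µM (NPC, 8-point) in primary screens, 11-point in follow-ups.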
In general terms: qHTS replaces the single test concentration by a dilution series.

Experiment [2] can be described thus: qHTS of pediatric cancer cell lines to identify multiple opportunities for drug repurposing: Confirmatory screen for BT-37 cells (AID 1347117). Also: nearly all actives have a fitted effect of over 55% in size. Also: potency is read from the fitted curve at half-maximal effect. Put shortly: as §1
Experiment [3] in a line: qHTS of pediatric cancer cell lines to identify multiple opportunities for drug repurposing: Confirmatory screen for MG 63 (6-TG R) cells (AID 1347119). Also: nearly all actives have a fitted effect of over 55% in size. Also: potency is read from the fitted curve at half-maximal effect. The method in brief: as §1
The nature of experiment [4]: qHTS of pediatric cancer cell lines to identify multiple opportunities for drug repurposing: Confirmatory screen for control Hh wild type fibroblast cells (AID 1347121). Also: nearly all actives have a fitted effect of over 70% in size. Also: potency is read from the fitted curve at half-maximal effect. The method in brief:
as §1

Experiment [5] can be described thus: qHTS of pediatric cancer cell lines to identify multiple opportunities for drug repurposing: Confirmatory screen for U-2 OS cells (AID 1347122). Also: nearly all actives have a fitted effect of over 65% in size. Also: potency is read from the fitted curve at half-maximal effect. The method in brief:
as §1

Experiment [6] is described as follows: qHTS of pediatric cancer cell lines to identify multiple opportunities for drug repurposing: Confirmatory screen for Rh41 cells (AID 1347123).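 Also: 48 h compound exposure; nearly all actives have a fitted effect of over 60% in size.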 Also: potency is read from the fitted curve at half-maximal effect. Put shortly:
as §1

Experiment [7] in a line: qHTS of pediatric cancer cell lines to identify multiple opportunities for drug repurposing: Confirmatory screen for RD cells (AID 1347124).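 Also: cells exposed to compound for 48 h before viability readout; nearly all actives have a fitted effect of over 65% in size.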 Also: potency is read from the fitted curve at half-maximal effect. Put shortly:
as §1

The nature of experiment [8]: qHTS of pediatric cancer cell lines to identify multiple opportunities for drug repurposing: Confirmatory screen for Rh18 cells (AID 1347125). Also: nearly all actives have a fitted effect of over 55% in size. Also: potency is read from the fitted curve at half-maximal effect. The method in brief:
as §1

Experiment [9] is described as follows: qHTS of pediatric cancer cell lines to identify multiple opportunities for drug repurposing: Confirmatory screen for Rh30 cells (AID 1347126). Also: nearly all actives have a fitted effect of over 55% in size. Also: potency is read from the fitted curve at half-maximal effect. The method in brief:
as §1

Experiment [10] in a line: qHTS of pediatric cancer cell lines to identify multiple opportunities for drug repurposing: Confirmatory screen for Saos-2 cells (AID 1347127). Also: nearly all actives have a fitted effect of over 60% in size. Also: potency is read from the fitted curve at half-maximal effect. The method in brief: as §1
Experiment [11] can be described thus: qHTS of pediatric cancer cell lines to identify multiple opportunities for drug repurposing: Confirmatory screen for OHS-50 cells (AID 1347128). Also: potency is read from the fitted curve at half-maximal effect. Put shortly:
as §1

Experiment [12] can be described thus: qHTS of pediatric cancer cell lines to identify multiple opportunities for drug repurposing: Confirmatory screen for SK-N-SH cells (AID 1347129).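 Also: cells exposed to compound for 48 h before viability read; nearly all actives have a fitted effect of over 60% in size.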 Also: potency is read from the fitted curve at half-maximal effect. Put shortly:
as §1

The subject of experiment [13] is Zika virus NS2B-NS3 protease. Briefly: Primary screen GU AMC qHTS for Zika virus inhibitors (AID 1347154). Also: nearly all actives have a fitted effect of over 70% in size. Also: potency is read from the fitted curve at half-maximal effect. The method in brief:
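Fluorogenic AMC-substrate cleavage by noncovalent NS2B-NS3 protease complex (25 nM, pH 8.0 Tris buffer with Tween 20) followed for 15 minutes at room temperature (~20% conversion). Percent inhibition from ex340/em450 signal change, fitted by 4-parameter Hill equation.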

A short description of experiment [14]: qHTS of pediatric cancer cell lines to identify multiple opportunities for drug repurposing: Confirmatory screen for SJ-GBM2 cells (AID 1347116). Also: nearly all actives have a fitted effect of over 60% in size. Also: potency is read from the fitted curve at half-maximal effect. The method in brief:
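Viability measured as metabolically active cells via CellTiter-Glo luminescence following 48 hours of compound exposure, 11-point dilutions in confirmatory testing. 500-1,000 cells/well plated 5 hours before dosing; controls were DMSO and 2.3 µM bortezomib.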

The nature of experiment [15]: qHTS of pediatric cancer cell lines to identify multiple opportunities for drug repurposing: Confirmatory screen for TC32 cells (AID 1347118).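 Also: cells exposed to compound for 48 h before the read; nearly all actives have a fitted effect of over 65% in size.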 Also: potency is read from the fitted curve at half-maximal effect. Put shortly:
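Measured quantity: luminescence from CellTiter-Glo, reflecting metabolically active TC32 cells following 48 h of compound. Curves came straight from multi-point titrations, with 8 or 11 points in primary and 11 in confirmatory screening.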

Experiment [16] deals with Zika virus NS2B-NS3 protease (unlinked complex). Briefly: Confirmatory screen GU AMC qHTS for Zika virus inhibitors (AID 1347153). Also: nearly all actives have a fitted effect of over 70% in size. Put shortly: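 Unlinked enzyme 25 nM, Tris pH 8.0/0.01% Tween 20; cpd 15 min RT, dark; + AMC substrate 10 µM (Km 18.3 µM); 340/450 nm read at t0 and 15 min; % inhibition → 4-param fit.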

For `O=C(Nc1cn[nH]c1-c1nc2ccc(CN3CCOCC3)cc2[nH]1)NC1CC1`, the Potency entry in experiment [1], in [2], in [3], in experiment [4], in experiment [5] and in experiment [6] was “inactive” each time. In addition, the Potency result in experiment [7], in experiment [8], in experiment [9], in [10], in [11] and in experiment [12] was “inactive” in each case. Besides, in experiment [13], the Potency entry is “inactive”.
On to `Cc1nc(Nc2n[nH]c3c2CN(C(=O)N[C@H](CN(C)C)c2ccccc2)C3(C)C)c2sccc2n1`, for which the Potency result in experiment [1], in experiment [14], in experiment [4], in [5], in experiment [6] and in experiment [9] was “inactive” throughout. Besides, the Potency result in [10], in experiment [12] and in experiment [13] was “inactive” throughout.
For the compound `CC(C)c1nn(-c2c(Cl)cccc2Cl)c2nc(Cc3ccc(OCCO)cc3)[nH]c(=O)c12`, the Potency entry in experiment [1] and in experiment [13] was “inactive” each time. Besides, the Potency in experiment [2] is 0.0827 µM (active); in [15] it was 0.131 µM (active); in experiment [5] it was 0.0827 µM (active); in [6], 0.131 µM (active); in experiment [7] it was 0.208 µM (active); in [10], 0.0827 µM (active). Also, the figures for the Potency in [11] and in experiment [12] were 0.104 µM (active) and 0.118 µM (active), respectively.
In the case of `CN1CC[C@@H](c2c(O)cc(O)c3c(=O)cc(-c4ccccc4Cl)oc23)[C@@H](O)C1`, the Potency entry in [1], in experiment [4] and in [13] was “inactive” throughout. Further, the Potency in [14] was 0.369 µM (active); in experiment [2], 0.414 µM (active); in experiment [5], 0.329 µM (active); in [6], 0.369 µM (active); in experiment [7] it was 0.737 µM (active); in experiment [8], 1.17 µM (active). The Potency in experiment [9] is 0.369 µM (active); in experiment [10] it was 0.522 µM (active); in [11], 0.414 µM (active); in experiment [12], 0.418 µM (active).
As for `CCc1c2c(nc3ccc(O)cc13)-c1cc3c(c(=O)n1C2)COC(=O)[C@]3(O)CC`, the Potency was 0.001 µM (active) in [1]; 3.69 µM (active) in [5]; 0.261 µM (active) in experiment [6]; 1.47 µM (active) in [9]; 3.32 µM (active) in experiment [12]. Moreover, the Potency result in [14], in experiment [4], in experiment [10], in experiment [11] and in [13] was “inactive” throughout.
For the compound `Cc1cc(N2CCOCC2)cc2[nH]c(-c3c(NC[C@@H](O)c4cccc(Cl)c4)cc[nH]c3=O)nc12`, the Potency in experiment [1] is 1.17 µM (active); in experiment [14] it was 0.369 µM (active); in experiment [15], 0.465 µM (active); in experiment [3], 0.329 µM (active); in [5] it was 7.37 µM (active); in experiment [6], 0.657 µM (active). The Potency in experiment [8] was 3.29 µM (active); in [9], 0.293 µM (active); in experiment [10], 3.69 µM (active); in [11] it was 3.29 µM (active); in experiment [12], 3.72 µM (active); in experiment [13], 17.1 µM (active). Moreover, the Potency result in experiment [16] is “inactive”.
Turning to `CC=C1NC(=O)[C@H]2CSSCCC=C[C@H](CC(=O)N[C@H](C(C)C)C(=O)N2)OC(=O)[C@H](C(C)C)NC1=O`, the Potency entry in experiment [1], in [14], in experiment [4], in [5], in experiment [6] and in experiment [8] was “inactive” throughout. The Potency result in experiment [9], in [11], in [12] and in experiment [13] was “inactive” in each case. Further, in [15], the Potency was 14.7 µM (active).
With `COc1cccc2c(NCc3ccccc3)nc(-n3c(N)nc4ccccc43)nc12`, the Potency in [1] is 8.27 µM (active); in [2] it was 7.37 µM (active); in experiment [3], 5.85 µM (active); in experiment [4], 9.27 µM (active); in experiment [6] it was 0.208 µM (active); in experiment [9], 0.0465 µM (active). In addition, the results for the Potency in experiment [10], in experiment [11] and in [12] were 9.27 µM (active), 8.27 µM (active) and 8.33 µM (active), respectively. Besides, the Potency result in experiment [13] was “inactive”.
For `CCNC(=O)Nc1ccc2ncc(Nc3ccc(C)cc3)nc2n1`, the Potency entry in [1], in experiment [2], in experiment [15], in experiment [3], in [4] and in experiment [5] was “inactive” throughout. Besides, the Potency entry in experiment [6], in experiment [8], in experiment [9], in experiment [10], in experiment [11] and in experiment [12] was “inactive” each time. For the same compound, in experiment [13], the Potency result is “inactive”.
As for `O=C(O)c1ccc2cc(-c3ccc(O)c(C45CC6CC(CC(C6)C4)C5)c3)ccc2c1`, the Potency was 0.737 µM (active) in [1]; 1.47 µM (active) in experiment [2]; 0.585 µM (active) in [3]; 3.29 µM (active) in experiment [6]; 0.104 µM (active) in [9]; 1.31 µM (active) in experiment [10]. In experiment [11], the Potency was 2.93 µM (active). In addition, the Potency entry in experiment [4] and in experiment [12] was “inactive” in each case.
In the case of `COc1cc2nccc(Oc3ccc(NC(=O)C4(C(=O)Nc5ccc(F)cc5)CC4)cc3)c2cc1OC`, the Potency result in experiment [1], in experiment [4] and in experiment [13] was “inactive” each time. In addition, the Potency in experiment [14] was 1.65 µM (active); in [5], 23.3 µM (active); in experiment [6], 26.1 µM (active); in experiment [10], 18.5 µM (active); in experiment [11], 20.8 µM (active).
Regarding `Cn1c2ccccc2c2c3c(c4c5ccccc5n(CCC#N)c4c21)CNC3=O`, the Potency in [1] is 23.3 µM (active); in experiment [2], 5.85 µM (active); in [5], 3.69 µM (active); in experiment [6], 29.3 µM (active); in [10], 9.27 µM (active); in experiment [11] it was 11.7 µM (active). Besides, the Potency in experiment [12] was 14.8 µM (active). Besides, the Potency result in experiment [4], in experiment [8] and in [13] was “inactive” throughout.
As for `CNC(=O)CN1CCC(Oc2cc3c(Nc4cccc(Cl)c4F)ncnc3cc2OC)CC1`, the Potency in [1] is 4.65 µM (active); in experiment [2] it was 0.928 µM (active); in [8] it was 5.85 µM (active); in experiment [9], 10.4 µM (active). Further, the Potency result in [3], in [4], in [12] and in experiment [13] was “inactive” each time.
Turning to `CC(=O)OCC(=O)[C@@]1(O)[C@H](C)C[C@H]2[C@@H]3C=C(C)C4=Cc5c(cnn5-c5ccccc5)C[C@]4(C)[C@@H]3[C@@H](O)C[C@@]21C`, the Potency in experiment [1] was 23.3 µM (active); in experiment [14], 13.1 µM (active); in [2], 13.1 µM (active); in [3], 18.5 µM (active); in experiment [5], 9.27 µM (active); in experiment [6], 13.1 µM (active). Besides, the Potency in experiment [7] is 9.27 µM (active); in experiment [8], 16.5 µM (active); in experiment [9], 16.5 µM (active); in experiment [10] it was 14.7 µM (active); in experiment [11], 16.5 µM (active); in [12], 14.8 µM (active). Moreover, in [13], the Potency result was “inactive”.

Source of the values: PubChem BioAssay (NCATS).
